The panel holds about 83,000 compounds, 20% with a hit somewhere; the sample as a whole holds those more often.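 Compound tested at a single concentration for 48 hours in 96-well plates; a percent growth value below 10 was scored as active.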 The source made the active and inactive calls.
Columns and labels:
Assay in all cases: NCI-60 one-dose screen, 48 h (100 = growth as untreated, 0 = no growth, -100 = all killed)
SK-MEL-2 melanoma = conditions: 10 µM unless noted
EKVX NSCLC = conditions: 10 µM unless noted
SN12C renal = conditions: 10 µM unless noted
UO-31 renal = conditions: 10 µM unless noted
ACHN renal = conditions: 10 µM unless noted
CAKI-1 renal = conditions: 10 µM
A498 renal = conditions: 10 µM unless noted
CCRF-CEM leukemia = conditions: 10 µM unless noted
MOLT-4 leukemia = conditions: 10 µM unless noted

Measured: growth

c1ccc(CNCCN(CCNCc2ccccn2)Cc2ccc3ccccc3c2)nc1
active: SK-MEL-2 melanoma 9.46% | SN12C renal 7.67% | UO-31 renal -79.8% | ACHN renal -27.9% | CAKI-1 renal -81.8% | A498 renal -17.5% | CCRF-CEM leukemia 6.8% | MOLT-4 leukemia -24.3%
inactive: EKVX NSCLC 15.4%

Cc1cc(O[C@@H]2O[C@@H](C)[C@H](O)[C@@H](O)[C@H]2O)c2c3c(c(O[C@@H]4O[C@@H](C)[C@H](O)[C@@H](O)[C@H]4O)cc2c1)C(=O)c1c(O)cccc1C3=O
inactive: SK-MEL-2 melanoma 90.4% | EKVX NSCLC 76.7% | SN12C renal 54.2% | UO-31 renal 11.7% | ACHN renal 47.2% | CAKI-1 renal 60.3% | CCRF-CEM leukemia 82.6% | MOLT-4 leukemia 68.8%
active: A498 renal -53%

CN(C)c1ccc(/C=c2\s/c(=C\C(=O)C(C)(C)C)[nH]c2=O)cc1
inactive: SK-MEL-2 melanoma 102% | EKVX NSCLC 93.9% | SN12C renal 99% | UO-31 renal 92.5% | ACHN renal 100% | CAKI-1 renal 97.8% | A498 renal 105% | CCRF-CEM leukemia 101% | MOLT-4 leukemia 133%

O=S1(=O)N(CCNc2nccc(-c3c(-c4cccc(O)c4)nc4sccn34)n2)CCN1Cc1ccccc1
active: A498 renal -20.9%
inactive: SK-MEL-2 melanoma 19.2% | EKVX NSCLC 90.9% | SN12C renal 64.1% | UO-31 renal 43.8% | ACHN renal 41.1% | CAKI-1 renal 39.4% | CCRF-CEM leukemia 31.9% | MOLT-4 leukemia 63.1%

COc1ccc(-c2nn(-c3ccc(NC(=O)Nc4ccc(Cl)c(Cl)c4)cc3)cc2-c2ccncc2)cc1Cl
active: SK-MEL-2 melanoma -35.5% | CAKI-1 renal 3.8%
inactive: EKVX NSCLC 21.5% | SN12C renal 20.5% | UO-31 renal 16.9% | ACHN renal 14.8% | A498 renal 10.7% | CCRF-CEM leukemia 12.6% | MOLT-4 leukemia 10.5%

COc1ccc(-c2nn(-c3ccc(NC(=O)c4ccc(Cl)c(C(F)(F)F)c4)cc3)cc2-c2ccncc2)cc1Cl
inactive: EKVX NSCLC 34.8% | SN12C renal 44.3% | ACHN renal 27.3% | CCRF-CEM leukemia 23.4%
active: SK-MEL-2 melanoma 4.6% | UO-31 renal -26.8% | CAKI-1 renal -33.6% | A498 renal -5.21% | MOLT-4 leukemia 1.35%

CCOC(=O)CSc1nnc(-c2cc3c([nH]c4ccccc43)c(-c3cccc(O)c3)n2)n1-c1ccc(C)cc1
inactive: SK-MEL-2 melanoma 37.7% | EKVX NSCLC 78.8% | SN12C renal 58.1% | UO-31 renal 72.6% | ACHN renal 50.4% | CAKI-1 renal 92.1% | A498 renal 96.8% | CCRF-CEM leukemia 46.4% | MOLT-4 leukemia 17.4%

CC(=O)O[C@@H]1[C@@H](OC(C)=O)[C@H](OC(C)=O)CO[C@H]1Nc1cccc2ccccc12
inactive: SK-MEL-2 melanoma 82.3% | EKVX NSCLC 99.8% | SN12C renal 94.3% | UO-31 renal 62.4% | ACHN renal 98.8% | A498 renal 101% | CCRF-CEM leukemia 71.7%

COc1cc2ncn3c(=O)c4c5c(sc4nc3c2cc1OC)CCCCC5
inactive: SK-MEL-2 melanoma 113% | EKVX NSCLC 87.9% | SN12C renal 105% | UO-31 renal 92.5% | ACHN renal 94% | A498 renal 90.9% | CCRF-CEM leukemia 103%

O=[N+]([O-])c1cccc(C2c3ccccc3Oc3ccccc32)c1
inactive: SK-MEL-2 melanoma 107% | EKVX NSCLC 93.9% | SN12C renal 99.9% | UO-31 renal 70.7% | ACHN renal 89.1% | CAKI-1 renal 72.4% | A498 renal 94.1% | CCRF-CEM leukemia 88.6% | MOLT-4 leukemia 79.6%

Cc1ccc2nc(-c3ccc(-n4on4-c4ccc(/C=C/c5ccc(-n6on6-c6ccc(-c7nc8ccc(C)cc8s7)cc6)cc5S(=O)(=O)O)c(S(=O)(=O)O)c4)cc3)sc2c1
inactive: SK-MEL-2 melanoma 112% | EKVX NSCLC 112% | SN12C renal 105% | UO-31 renal 90.4% | ACHN renal 105% | CAKI-1 renal 106% | A498 renal 112% | CCRF-CEM leukemia 100% | MOLT-4 leukemia 93.9%

CCCCOc1nc2ccc(Cl)cc2cc1/C=C/C(=O)/C=C/c1ccc(Cl)cc1
inactive: SK-MEL-2 melanoma 101% | EKVX NSCLC 83.7% | SN12C renal 92.1% | UO-31 renal 66.9% | ACHN renal 81.5% | CAKI-1 renal 98.1% | A498 renal 92.4% | CCRF-CEM leukemia 76.2% | MOLT-4 leukemia 71.5%

Nc1ncnc2c1ccn2-c1cccc(NC(=O)c2cccc(C(F)(F)F)c2)c1
inactive: SK-MEL-2 melanoma 80.6% | EKVX NSCLC 66.6% | SN12C renal 88.4% | UO-31 renal 86.4% | ACHN renal 64.1% | CAKI-1 renal 69.7% | A498 renal 82.9% | CCRF-CEM leukemia 51.3% | MOLT-4 leukemia 52.3%

Nc1nccc2c1ccn2-c1ccc(NC(=O)Nc2cccc(C(F)(F)F)c2)cc1
inactive: SK-MEL-2 melanoma 113% | EKVX NSCLC 93.7% | SN12C renal 87.1% | UO-31 renal 81.4% | ACHN renal 91.6% | CAKI-1 renal 97.4% | A498 renal 88.4% | CCRF-CEM leukemia 94.1% | MOLT-4 leukemia 82.8%

Reference: PubChem BioAssay (NCI)
